Test [1] has as its target Lysosomal acid glucosylceramidase (Homo sapiens) (UniProt P04062). The experiment in a line: Glucocerebrosidase-p2 (AID 348; in the data active means potency below about 10 µM; further: potency means the concentration at half of the fitted maximal effect). The conditions noted are these: purified GBA, blue fluorogenic substrate, 40 min. In short, it runs like this: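 Compounds titrated from 0.6 nM upwards against 0.2 nM enzyme in pH 5.9 citric acid/KH2PO4, taurocholate, tween-20; blue fluorogenic substrate 80 uM, 40 min room temperature, stopped and read Ex 365/Em 440 for AC50.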

The nature of test [2]: AP1 Signaling Pathway (AID 357). Further: on the % scale 0 is the no-effect control and ±100 the full control effect. The conditions noted are these: ME-180 AP-1-bla reporter, EGF-induced, beta-lactamase ratio, 5 h; at 7.69 µM (top of the series) unless noted. In short, it runs like this: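 In this screen, ME-180 cells in Opti-MEM with 0.5% dialyzed FBS received EC50 EGF and compound titrations for 5 h. AP-1 reporter beta-lactamase was detected via CCF4 ratio, giving AC50 for positive and negative modulators.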

A short description of test [3]: Stat Signaling Pathway (AID 446).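 Further: ME-180 cervical cancer cells given 40 pM IL-6 alongside compound; SIE-controlled beta-lactamase reporter measured as 460/530 nm FRET emission ratio; on the % scale 0 is the no-effect control and ±100 the full control effect.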 The conditions noted are these: ME-180 SIE beta-lactamase reporter, IL-6 stimulated, 5 h; at 7.69 µM (top of the series) unless noted. In short, it runs like this: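 ME-180 cells carrying a SIE-driven beta-lactamase reporter are stimulated with 40 pM IL-6 for 5 h at 37C in the presence of compound. The 460/530 nm FRET substrate ratio is read after 2.5 h at RT. Data are normalised to 300 pM IL-6 and to 125 nM JAK inhibitor controls.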

The target in test [4] is Glucocorticoid receptor (Homo sapiens) (UniProt P04150). The experiment in a line: GR-GFP Redistribution (AID 450;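 active means compounds whose dose series gives a full or clear partial fitted curve of increased nuclear translocation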; further: potency means the concentration at half of the fitted maximal effect). The conditions noted are these: U2OS GR-GFP nuclear translocation, laser cytometry, 2 h.
Glucocorticoid receptor (Homo sapiens), sequence (P04150 whole entry, looked up): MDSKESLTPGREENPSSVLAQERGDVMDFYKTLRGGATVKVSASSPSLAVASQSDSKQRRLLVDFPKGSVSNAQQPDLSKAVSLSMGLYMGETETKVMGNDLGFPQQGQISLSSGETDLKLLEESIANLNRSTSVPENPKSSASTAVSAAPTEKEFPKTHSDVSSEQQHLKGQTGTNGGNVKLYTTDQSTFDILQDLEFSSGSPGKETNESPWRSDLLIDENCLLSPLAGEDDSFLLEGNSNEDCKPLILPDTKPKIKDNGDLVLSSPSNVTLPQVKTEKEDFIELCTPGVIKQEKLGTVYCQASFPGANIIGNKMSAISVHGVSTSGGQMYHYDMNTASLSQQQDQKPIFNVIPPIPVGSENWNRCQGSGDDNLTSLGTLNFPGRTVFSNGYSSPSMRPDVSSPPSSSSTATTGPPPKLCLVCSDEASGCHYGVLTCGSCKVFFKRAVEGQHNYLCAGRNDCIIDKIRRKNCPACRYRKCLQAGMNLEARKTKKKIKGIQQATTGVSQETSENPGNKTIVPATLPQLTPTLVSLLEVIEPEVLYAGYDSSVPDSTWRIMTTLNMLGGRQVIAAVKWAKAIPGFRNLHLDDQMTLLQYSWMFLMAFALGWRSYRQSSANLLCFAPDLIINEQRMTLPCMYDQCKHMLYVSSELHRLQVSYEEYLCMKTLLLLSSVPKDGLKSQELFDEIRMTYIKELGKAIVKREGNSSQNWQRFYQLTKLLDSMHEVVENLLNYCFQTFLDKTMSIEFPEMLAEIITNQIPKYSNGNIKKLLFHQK
For test [5] the target is unchanged. The experiment in a line: GR-EFC Redistribution (AID 451; calls by dose curve; further: potency means the concentration at half of the fitted maximal effect). The conditions noted are these: CHO-K1 GR-EFC translocation, beta-gal luminescence, 2 h. In short, it runs like this:
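CHO-K1 cells stably expressing nuclear-localized β-gal enzyme acceptor and GR fused C-terminally to the enzyme donor fragment; ligand-driven nuclear translocation restores β-gal by complementation. Compounds titrated up to 46 uM final, 2 h at 37 °C; luminescence read.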

The target of test [6] is Mitogen-activated protein kinase 10 (Mus musculus) (UniProt Q61831). The experiment in a line: JNK3 AlphaScreen Assay (AID 530).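 Further: kinase came from lysate of stimulated human HepG2 cells; signal reports phosphorylation of biotinylated GST-cJun 1-79 at Ser73 with 10 µM ATP; on the % scale 0 is the no-effect control and ±100 the full control effect.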 The conditions noted are these: JNK3 lysate, c-Jun phosphorylation; series mostly up to 11.4 µM. In a few lines:
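Inhibitors reduce antibody binding to phosphorylated biotin-cJun, lowering AlphaScreen luminescence. Lysates from HepG2 cells pre-activated by IL-1beta plus TNF-alpha supplied JNK3; compounds were titrated.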
Background: Bead proximity is the source of the signal in Alpha formats.

The target in test [7] is 3',5'-cyclic-AMP phosphodiesterase 4B (Homo sapiens) (UniProt Q07343). The test can be described thus: qHTS Assay for Inhibitors of PDE-IV (AID 607; active means well fitted activation curve with a large enough effect in the main read-out, with a control signal flat, not every such curve was filed as active; further: % of control where 0% means no effect). The conditions noted are these: HEK293 ACTOne CNG channel cells, membrane potential fluorescence; series mostly up to 22.9 µM. In short, it runs like this:
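HEK293 ACTOne cells with CNG channel (1000/well), endogenous PDE4; membrane potential dye, compounds up to 22.9 uM final. Fluorescence Ex 535/Em 590; RO 20-1724 (100 uM final) as reference.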
Background: Quantitative high-throughput screening tests each substance at several concentrations.

Test [8] deals with Cytochrome P450 3A4 (Homo sapiens) (UniProt P08684). The test can be described thus: qHTS Assay for Activators of Cytochrome P450 3A4 (AID 885; active means well fitted curve in the direction sought with a large enough effect; an effect the other way counts as inactive or inconclusive; further: nearly all actives have a fitted effect of over 65% in size). The conditions noted are these: recombinant CYP3A4, Luciferin-PPXE luminescence, 60 min; series mostly up to 11.4 µM. In a few lines:
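Human CYP3A4 (20 nM) with Luciferin-PPXE at 25 uM (its KM) in 200 mM KPO4; 10 min compound preincubation, then NADPH regeneration and 60 min reaction at RT. Luciferin read by luminescence; normalized to 57 uM ketoconazole full inhibition.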

The target of test [9] is Cytochrome P450 2C19 (Homo sapiens) (UniProt P33261). The experiment in a line: qHTS Assay for Inhibitors and Substrates of Cytochrome P450 2C19 (AID 899; active means well fitted curve in the direction sought with a large enough effect; an effect the other way counts as inactive or inconclusive; further: nearly all actives have a fitted effect of over 60% in size; further: potency means the concentration at half of the fitted maximal effect; on activity, negative = inhibition: on the % scale 0 is the no-effect control and ±100 the full control effect). The conditions noted are these: recombinant CYP2C19, luciferin-H EGE luminescence; series mostly up to 11.4 µM. In short, it runs like this:
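In 50mM KPO4, the reaction held 5nM enzyme and KM-level (10uM) Luciferin-H EGE; it ran 60 min at 37C after NADPH regeneration and a 10 min compound preincubation. Luminescence values were scaled to 57uM ketoconazole as complete inhibition.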

A short description of test [10]: qHTS Assay for Identification of Small Molecule Agonists for Hypoxia Response Element Signaling Pathway (AID 914; active means well fitted activation curve with a large enough effect in the signal ratio, with a control signal flat, not every such curve was filed as active; the % refers to the signal ratio; further: % of control where 0% means no effect). The conditions noted are these: ME-180 (cervical carcinoma) HRE-bla reporter, beta-lactamase ratio, CoCl2, 17 h; activation: active compounds read high. In short, it runs like this:
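Positive modulation of EC50 CoCl2-induced hypoxia response element signaling is measured in ME-180 cells with a beta-lactamase reporter. Compounds are titrated, incubation runs 17 hours, and %Activity derives from the blue/green ratio.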

Unmarked numbers belong to inactive results. Records with an inconclusive call do not appear. Calls of active or inactive are those of the source. Unless noted, the call rests on the fitted dose curve; in most records, active means well fitted curve in either direction with a large enough effect (not every such curve was filed as active); inconclusive means small, poorly fitted or top-dose-only effect, or another doubt; inactive means flat fitted curve, though single readings scatter. A value given as a limit tells only on which side of the number the result lay.

3',5'-cyclic-AMP phosphodiesterase 4B (Homo sapiens), sequence (Q07343 whole entry, looked up): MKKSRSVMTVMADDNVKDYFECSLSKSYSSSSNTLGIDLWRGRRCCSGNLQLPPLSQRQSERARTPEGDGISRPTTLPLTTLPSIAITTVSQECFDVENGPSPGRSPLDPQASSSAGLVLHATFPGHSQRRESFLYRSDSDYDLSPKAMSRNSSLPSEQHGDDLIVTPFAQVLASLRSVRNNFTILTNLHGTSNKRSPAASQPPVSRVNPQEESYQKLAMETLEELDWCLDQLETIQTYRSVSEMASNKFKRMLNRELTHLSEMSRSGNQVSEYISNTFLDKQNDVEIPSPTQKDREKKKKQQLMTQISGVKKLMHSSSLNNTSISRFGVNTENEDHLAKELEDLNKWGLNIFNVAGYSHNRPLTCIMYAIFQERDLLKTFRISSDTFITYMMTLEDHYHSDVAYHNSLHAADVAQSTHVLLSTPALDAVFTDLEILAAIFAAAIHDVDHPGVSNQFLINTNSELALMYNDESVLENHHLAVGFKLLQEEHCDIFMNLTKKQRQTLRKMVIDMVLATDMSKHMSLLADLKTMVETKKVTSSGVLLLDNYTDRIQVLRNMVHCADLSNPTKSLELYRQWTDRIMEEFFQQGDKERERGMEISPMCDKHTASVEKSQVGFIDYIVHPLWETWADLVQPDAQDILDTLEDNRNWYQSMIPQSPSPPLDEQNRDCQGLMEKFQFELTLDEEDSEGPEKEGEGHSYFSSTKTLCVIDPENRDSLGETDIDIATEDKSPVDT
Lysosomal acid glucosylceramidase (Homo sapiens), sequence (P04062 whole entry, looked up): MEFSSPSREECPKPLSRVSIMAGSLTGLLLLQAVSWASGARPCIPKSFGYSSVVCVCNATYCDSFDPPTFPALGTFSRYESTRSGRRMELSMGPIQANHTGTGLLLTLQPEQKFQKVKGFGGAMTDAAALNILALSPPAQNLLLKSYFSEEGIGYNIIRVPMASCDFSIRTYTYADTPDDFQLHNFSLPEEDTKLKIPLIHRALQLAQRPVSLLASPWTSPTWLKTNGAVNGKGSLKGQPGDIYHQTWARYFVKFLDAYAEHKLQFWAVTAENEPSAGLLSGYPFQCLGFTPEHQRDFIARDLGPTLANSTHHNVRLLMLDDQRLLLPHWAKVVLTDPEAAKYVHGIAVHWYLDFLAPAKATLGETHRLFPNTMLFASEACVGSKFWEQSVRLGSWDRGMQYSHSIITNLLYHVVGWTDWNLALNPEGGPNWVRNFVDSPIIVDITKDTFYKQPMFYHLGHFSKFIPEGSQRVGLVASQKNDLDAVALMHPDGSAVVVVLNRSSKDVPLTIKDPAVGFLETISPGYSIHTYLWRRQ
Cytochrome P450 2C19 (Homo sapiens), sequence (P33261 whole entry, looked up): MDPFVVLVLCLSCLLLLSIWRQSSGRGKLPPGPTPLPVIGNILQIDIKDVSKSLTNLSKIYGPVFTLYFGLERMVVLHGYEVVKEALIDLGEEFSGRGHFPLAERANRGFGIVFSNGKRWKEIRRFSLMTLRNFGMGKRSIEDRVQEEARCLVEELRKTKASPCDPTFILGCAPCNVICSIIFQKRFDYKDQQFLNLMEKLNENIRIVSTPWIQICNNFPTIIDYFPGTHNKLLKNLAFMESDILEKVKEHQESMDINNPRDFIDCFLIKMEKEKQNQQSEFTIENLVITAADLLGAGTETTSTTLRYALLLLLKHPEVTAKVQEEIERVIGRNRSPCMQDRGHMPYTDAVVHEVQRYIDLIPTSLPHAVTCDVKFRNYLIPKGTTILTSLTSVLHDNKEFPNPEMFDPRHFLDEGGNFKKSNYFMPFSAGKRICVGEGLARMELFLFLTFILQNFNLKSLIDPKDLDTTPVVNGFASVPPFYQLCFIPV
Cytochrome P450 3A4 (Homo sapiens), sequence (P08684 whole entry, looked up): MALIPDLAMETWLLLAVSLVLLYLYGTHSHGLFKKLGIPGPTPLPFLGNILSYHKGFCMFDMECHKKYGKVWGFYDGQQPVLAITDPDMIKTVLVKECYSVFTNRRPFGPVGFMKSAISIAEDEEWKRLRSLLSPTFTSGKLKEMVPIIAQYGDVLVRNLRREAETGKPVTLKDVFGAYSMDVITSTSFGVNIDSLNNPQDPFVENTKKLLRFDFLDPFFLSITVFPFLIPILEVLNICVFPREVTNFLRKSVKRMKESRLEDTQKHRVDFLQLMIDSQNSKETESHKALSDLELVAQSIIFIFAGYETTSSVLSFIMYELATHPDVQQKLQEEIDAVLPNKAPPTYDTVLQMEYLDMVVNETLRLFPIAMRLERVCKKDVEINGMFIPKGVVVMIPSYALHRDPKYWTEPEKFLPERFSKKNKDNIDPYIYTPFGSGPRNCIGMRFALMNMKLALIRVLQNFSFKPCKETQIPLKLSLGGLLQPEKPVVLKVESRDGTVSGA

With `O[C@@H](c1cc(-c2ccccc2)nc2c1ccc1ccccc12)[C@@H]1CCCCN1`, the Potency is above 11.4 µM in test [1], above 46 µM in test [4] and above 9.22 µM in [5]. Further, the activity change, negative = inhibition in [2] is -3.12%. Besides, in test [3], the activity, negative = inhibition is 9.42%. Besides, the Potency entry in test [6] was “inactive”.
Regarding `C=C(CC(=O)O)C(=O)O` (tested in a mixture with another compound), the Potency was above 11.4 µM in [1], above 46 µM in [4] and above 9.22 µM in [5]. Moreover, in test [2], the activity change, negative = inhibition is 6.49%. The activity, negative = inhibition in test [3] was -4.69%. In addition, the Potency result in test [6] and in [7] was “inactive” each time.
In the case of `CC(C)(C)C1CCC2(CC1)CCN(CCCN1CCOCC1)CC2`, the Potency in [1] was above 11.4 µM; in test [4], above 46 µM; in test [5] it was above 9.22 µM. Further, the activity change, negative = inhibition in test [2] was 11.9%. The activity, negative = inhibition in test [3] was -3.69%. The Potency result in test [6] is “inactive”.
As to `CN(C)CCC[C@@H]1c2ccccc2Oc2ccc(C(F)(F)F)cc21`, the values for the Potency in test [1], in test [4] and in [5] were above 11.4 µM, above 46 µM and above 9.22 µM, respectively. Moreover, the activity change, negative = inhibition in test [2] was 21.1%. The activity, negative = inhibition in [3] was 4.88%. Moreover, the Potency entry in [6] and in test [7] was “inactive” each time.
For `COC(=O)c1ccc(CCc2cc(O)ccc2O)cc1`, the Potency in test [1] was above 11.4 µM; in test [4], above 46 µM; in test [5] it was above 9.22 µM; in [9], 3.16 µM (active). The activity change, negative = inhibition in test [2] is -7.43%. Besides, the activity, negative = inhibition in [3] is -16.8%. For the same compound, the Potency result in [6], in [7] and in test [8] was “inactive” each time.
For `O=C1c2ccccc2C(=O)c2c(NC(=O)c3ccc4c5c(ncnc35)-c3ccccc3C4=O)cccc21`, the results for the Potency in [1], in test [4] and in test [5] were above 11.4 µM, above 46 µM and above 9.22 µM, respectively. Moreover, the activity change, negative = inhibition in test [2] is 5.12%. In test [3], the activity, negative = inhibition was 0.00925%. In addition, the Potency entry in test [6] and in [7] was “inactive” in each case.
As for `O=C(O)c1ccc(N[C@H](c2ccccc2)c2ccc3cccnc3c2O)cc1`, the Potency in test [1] was above 11.4 µM; in test [4], above 46 µM; in test [5] it was above 9.22 µM. Further, in [2], the activity change, negative = inhibition is -0.822%. In addition, the activity, negative = inhibition in test [3] was -17%. Also, the Potency result in [6] and in [7] was “inactive” each time.
Turning to `O=C(CCN1CCCCC1)c1csc2ccccc12`, the Potency in test [1] was above 11.4 µM; in test [4], above 46 µM; in test [5], above 9.22 µM. The activity change, negative = inhibition in test [2] was -4.73%. Further, the activity, negative = inhibition in [3] is -9.72%. The Potency entry in test [6] and in test [7] was “inactive” in each case. Also, in [10], the activation is -7.69%.
Take `NC(CSS(=O)(=O)O)=N[C@@H]1C[C@H]2CC[C@@H]1C2`: the Potency was above 11.4 µM in test [1], above 46 µM in test [4] and above 9.22 µM in test [5]. Besides, the activity change, negative = inhibition in [2] is 16.8%. In test [3], the activity, negative = inhibition was -5.27%. Besides, the Potency result in test [6], in [7] and in test [9] was “inactive” each time.
With `O=C(O)[C@H]1CCc2ccc3ccccc3c2[C@H]1c1cccc2ccccc12`, the Potency in test [1] is above 11.4 µM; in [4], above 46 µM; in [5] it was above 9.22 µM. The activity change, negative = inhibition in test [2] is -12.8%. For the same compound, the activity, negative = inhibition in test [3] was -8.82%. Moreover, the Potency entry in [6] and in test [7] was “inactive” throughout.

These data come from PubChem BioAssay (NCATS).
